Screens from PubChem.
Most compounds without a hit are left out; they make up all but 2.5% or so of the library.
D2 PAM-1: positively modulates the human D2 dopamine receptor allosterically. P14416. HEK293 T-REx D2, calcium flux, EC20 dopamine potentiation. potentiation, % at 10 µM. hit rate 0.34% among 340,000;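 active = potentiation over 3 SD above the plate norm, cut at about 30% in these data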; also: 0% is about no effect
Target sequence (P14416 whole entry, looked up): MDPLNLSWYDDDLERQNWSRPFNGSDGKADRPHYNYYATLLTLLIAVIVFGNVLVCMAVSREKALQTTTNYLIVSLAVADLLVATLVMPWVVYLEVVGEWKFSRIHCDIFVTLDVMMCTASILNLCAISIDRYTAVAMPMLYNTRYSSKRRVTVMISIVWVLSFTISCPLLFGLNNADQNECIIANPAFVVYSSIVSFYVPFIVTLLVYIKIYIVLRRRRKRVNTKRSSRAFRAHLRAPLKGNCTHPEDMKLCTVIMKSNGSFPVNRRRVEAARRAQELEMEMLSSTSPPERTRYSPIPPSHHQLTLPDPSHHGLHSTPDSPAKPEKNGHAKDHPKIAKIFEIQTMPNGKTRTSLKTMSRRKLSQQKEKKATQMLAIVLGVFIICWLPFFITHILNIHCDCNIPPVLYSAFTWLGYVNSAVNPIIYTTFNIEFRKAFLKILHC
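Primary screen. Calcium kinetics in induced HEK293 T-REx D2 cells: compound pre-addition 180 s, EC20 dopamine, 180 s more.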
D2 ag-1: activates the human D2 dopamine receptor. DiscoveRx PathHunter D2 beta-arrestin, luminescence, 90 min; 100% = 57 uM dopamine signal. AID 624465. activation, % (concentration not given with the values). hit rate 0.084% among 360,000. P14416; in the data active = activation above about 40%; inconclusive = between about 15% and that limit
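DiscoveRx PathHunter D2 beta-arrestin cells (2,100/well) attached overnight, then compound-stimulated 90 min at 37 C in HBSS/10 mM HEPES/0.1% Tween-20 buffer; beta-galactosidase complementation read by luminescence after 1 h at ambient temperature. Dopamine 57 uM final (EC100) as control.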
D2 PAM-2: human D2 receptor positive allosteric modulation; DiscoveRx D2 beta-arrestin cells, luminescence, 90 min; 100% = 57 uM dopamine signal; potentiation, % (no concentration beside the values); P14416; hit rate 0.23% among 360,000; in the data active = potentiation above about 50%; inconclusive = mostly about 30% to 49%
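PathHunter beta-arrestin assay in DiscoveRx D2 cells. Compounds were added with an EC20 of dopamine (50 nM final) for 90 min at 37 deg C. Luminescence was read 1 h after detection reagent, with 57 uM dopamine as the EC100 control.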
Apoferritin bind: candidate novel general anesthetic via apoferritin binding; P02791; apoferritin/1-aminoanthracene competitive binding, fluorescence; Potency, µM (top dose mostly 77.5 µM), inactives show top-dose activity change, negative = displacement, actives largely listed as inhibitors; hit rate 0.074% among 350,000; AID 485281; active = well fitted inhibition curve with a large enough effect; inconclusive = small, poorly fitted or top-dose-only effect; inactive = no such curve, though single readings can be large or run the other way; also: potency is read from the fitted curve at half-maximal effect; % is scaled to controls: 0 for no effect and ±100 for the full control effect; nearly all actives have a fitted effect of over 20% in size
Target sequence (P02791 2-175 limits assumed): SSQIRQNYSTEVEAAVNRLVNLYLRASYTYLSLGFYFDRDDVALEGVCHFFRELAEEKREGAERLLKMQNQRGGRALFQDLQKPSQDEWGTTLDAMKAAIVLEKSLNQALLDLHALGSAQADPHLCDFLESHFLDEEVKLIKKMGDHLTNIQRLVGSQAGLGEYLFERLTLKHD
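Probe: 1-aminoanthracene (50% saturated, PBS). Protein: horse-spleen apoferritin, 10 uM. Incubation: 10 min, room temperature. Detection: 380 nm excitation, 535 nm emission. Analysis: normalized response, four-parameter Hill.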
D2 antagonist: D2 dopamine receptor (human) antagonism | P14416 | HEK293 TREx D2 cells, calcium flux, dopamine EC80 | inhibition, % at 10 µM | hit rate 2% among 340,000 | AID 485344; in the data active = inhibition above about 30%; inactive = below that, where a call was filed; also: 0% is about no effect
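Read-out: kinetic calcium fluorescence (1 cycle/s) in inducible HEK293 T-REx D2 cells after an EC80 dopamine addition that followed 180 s compound preincubation. Loss of the dopamine response indicates antagonism.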
D2 ag-2: agonists of human D2 dopamine receptor; P14416; AID 485358; hit rate 0.53% among 340,000; activation, % at 2 µM; HEK293 T-REx D2 cells, calcium flux agonist mode;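 active = activation over 3 SD above normal in the single-dose calcium agonist read, cut at about 30% in these data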; also: 0% is about no effect
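HEK293 Trex D2 cells, tetracycline-induced, o/n 30 C 5% CO2; no-wash Ca dye, RT 30–90 min; 10-cycle baseline, 23 nl cpd added, kinetic Ca read 180 s; agonist hits = positive Ca response.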
Numbers without * were called inactive; ? = inconclusive; / = not tested or not shown.

SMILES	D2 PAM-1	D2 ag-1	D2 PAM-2	Apoferritin bind	D2 antagonist	D2 ag-2
Cn1nnnc1SCC(=O)N1CCCc2ccccc21	-5.3	-3.2	-3.1	6.7%	40.6*	-0.5
COC(=O)c1c(-c2cccs2)csc1NC(=O)c1ccc(C)cc1	13.8	/	/	-4.2%	/	2.4
CCN(c1cccc(C)c1)S(=O)(=O)c1ccc2c(c1)CCN2C(C)=O	-15.2	-0.7	-35.8	-10.4%	1.5	-0.5
CC(Sc1nnc(-c2cccnc2)n1N)C(=O)N1CCOCC1 (configuration not stated)	-8.7	0.1	-8.1	/	7.5	0.5
O=C(C[n+]1ccccc1)N/N=C/c1cc(Br)ccc1O	-8.3	-6.0	-19.2	-7.3%	36.4*	1.6
O=C1NC2(O)C(=O)c3ccccc3C2(O)N1 (configuration not stated)	1.7	-6.5	-8.4	-2.7%	10.3	-0.8
COc1ccc(-c2cc3ccccc3n2CC(O)CN2CCCCC2)cc1 (configuration not stated)	-22.2	-0.2	-23.5	-2.2%	42.9*	0.6
O=C(/C=C\c1ccc(-c2ccccc2)o1)c1ccccc1	/	-3.8	-14.2	-10.8%	/	/
O=C(CSCc1ccc(Cl)cc1)NCCSCc1ccco1	-26.0	-1.5	-4.2	-13.8%	18.2	-1.0
COC(=O)c1ccn(CSc2c(F)c(F)cc(F)c2F)n1	5.1	-1.5	5.7	/	-8.6	0.7
O=C(c1ccc2c3c(cccc13)CC2)C1CCCN(Cc2ccccn2)C1 (configuration not stated)	-17.8	-1.6	-6.6	-0.9%	36.7*	-0.4
O=C(CN1CCC(O)(c2cccc(F)c2)CC1)NCCc1c[nH]c2ccccc12	-17.9	-4.5	-24.2	1.1%	44.8*	-0.6
COc1ccc(C)cc1NC(=S)NC(C)c1ccc(OC)c(OC)c1 (configuration not stated)	-2.0	-0.3	53.1*	-3.6%	-10.5	1.2
Nc1nn(-c2cccc(F)n2)cc1-c1ccc(Cl)cc1	-1.5	-3.0	-3.2	-0.2%	-1.8	-0.3
CN(c1ccccc1)c1nc(N)c([N+](=O)[O-])c(N2CCCCCC2)n1	4.4	0.1	-12.1	-6.3%	6.4	0.3
COc1cccc(NC(=O)CN(C)C(=O)CC(NC(=O)c2ccccc2Cl)c2ccccc2)c1 (configuration not stated)	-22.2	-0.8	-5.3	/	31.6*	0.0
CN(C)C(=O)c1c(NC(=O)c2ccco2)sc2c1CCCCC2	33.6*	-1.3	20.1	-5.1%	34.9*	-0.5
COc1cc(CN(C)CCc2ccccc2)ccc1OCc1ccccc1	-11.5	0.9	-18.8	?	36.3*	18.4
O=[N+]([O-])c1ccc(Cl)c(S(=O)(=O)Nc2cccc(-c3ccc(N4CCOCC4)nn3)c2)c1	-5.4	2.5	16.6	/	34.2*	0.8
CCC1CCCCN1C(=O)COc1ccccc1NC(C)=O (configuration not stated)	32.2*	0.5	-12.8	-7.1%	-4.5	-1.5
COC(OC)C1Nc2ccccc2C(=O)N1c1ccc(F)cc1 (configuration not stated)	-4.6	-4.8	-4.8	/	-1.6	0.2
O=S(=O)(c1ccc2nc(-c3ccco3)c(-c3ccco3)nc2c1)N1CCOCC1	16.5	3.6	56.0*	3.1%	-1.5	-1.7
CC(C)NC(=O)c1ccc(C2SCC(=O)N2Cc2ccccc2)cc1 (configuration not stated)	8.3	2.2	0.4	-13.8%	50.3*	0.0
COc1ccc(Cl)cc1NC(=O)CN(C)C(=O)c1cn(-c2ccccc2)nc1-c1cccnc1	-10.7	-4.1	-35.5	/	44.3*	-0.6
CCCC(=O)Nc1ccc(C(=O)COC(=O)c2cc(C)oc2C)cc1	-1.9	-0.9	3.1	/	34.8*	0.9
SMILES	D2 PAM-1	D2 ag-1	D2 PAM-2	Apoferritin bind	D2 antagonist	D2 ag-2
C=CCc1ccccc1OCCNCCCOC	-22.0	-5.8	-32.2	-9.0%	69.1*	0.1
COC(=O)CCC(=O)OC	/	-5.5	-33.0	/	/	/
Clc1ccc(-c2ccc(CNCC3CCCO3)o2)cc1 (configuration not stated)	-22.8	3.2	-8.5	-3.3%	35.2*	-1.7
COC(=O)[C@@]1(Cc2ccc(OC)cc2)[C@@H]2C(=CC(=O)[C@H]2CC(=O)C(=O)N(C)C)CN1C(=O)c1ccccc1	5.1	-2.2	0.8	-9.6%	-10.8	1.0
CCOC(=O)C(=O)Nc1nnc(SCc2ccc(F)cc2)s1	-12.6	-5.1	0.4	3.2%	4.9	-0.9
Cn1c(COc2ccccc2)nnc1SCc1cc(=O)[nH]c2ccccc12	1.5	1.0	0.6	2.2%	38.7*	0.9
O=C(NC1=C(Nc2ccc(F)cc2)C(=O)c2ccccc2C1=O)c1ccc(Cl)cc1	-0.8	9.7	70.3*	-14.5%	-4.3	0.0
COc1ccc(Cl)cc1NC(=O)CN(C)C(=O)c1cc2c(s1)CCCC2	-14.4	0.4	2.4	/	46.4*	0.6
O=C(Nc1ccc(Cl)cn1)C1COc2ccccc2O1 (configuration not stated)	-18.6	-2.7	-7.8	-18.6%	-4.0	-0.2
Cc1ccc2c(c1)c(=O)c(Br)c(C)n2Cc1ccccc1	-5.0	-4.7	-17.5	-9.2%	56.3*	0.1
O=C(COC(=O)c1cc(Cl)ccc1O)c1ccc2c(c1)OCO2	-1.8	-4.8	0.4	/	6.7	0.2
CC(=O)Nc1ccc(C(=O)OCC(=O)Nc2ccc(N3CCOCC3)cc2)cc1	0.0	-2.2	2.8	-4.9%	5.7	0.3
Cc1ccc(C(=O)CCC(=O)OCC(=O)Nc2nnc(-c3ccccc3)o2)cc1	8.2	-3.7	8.5	/	-1.8	0.3
C=CCn1nnnc1-c1cccc(Cl)c1	-12.2	-1.2	3.5	-8.9%	-2.1	-0.6
COc1ccc(C)cc1NC(=O)NC1CCCCCCC1	-17.1	-2.1	-31.7	?	32.0*	0.1
O=C(c1cccs1)N1CCN(c2ccccc2)CC1	-2.2	-1.8	-3.6	-10.0%	31.4*	-0.2
CCOC(=O)C1(Cc2ccccc2)CCN(Cc2cn[nH]c2-c2ccccc2)CC1	3.1	-3.1	-4.5	-8.6%	-7.2	9.0
CCc1ccc(NC(=O)CSc2nc(=O)n(CCCN3CCOCC3)c3c2CCCC3)cc1	-31.1	-2.9	-25.7	/	15.1	-0.5
Cc1ccc2nc(N3C(=O)C(O)=C(C(=O)c4ccc(C)o4)C3c3ccco3)sc2c1 (configuration not stated)	16.8	7.4	-4.4	/	31.3*	-0.1
Cc1cccc2c3c([nH]c12)CCN(C)C3	-28.1	-4.0	-23.7	-4.1%	66.1*	1.7
CCC(c1nnc(SCC(=O)N2CC(=O)Nc3ccccc32)n1Cc1ccccc1)N(C)C (configuration not stated)	-12.5	1.1	-21.2	-10.4%	9.3	-0.3
